A short description of assay [1]: qHTS assay to identify small molecule agonists of the NFkB signaling pathway (AID 1159509; active = well fitted curve in the direction sought with a large enough effect in the signal ratio in the repeat runs, not every such curve was filed as active; the % refers to the signal ratio; note: series mostly up to about 61 µM). The method, boiled down: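 Readout: FRET fluorescence, 405 nm excitation, 460/530 nm emission; beta-lactamase expression disrupts FRET. Cells: ME-180 stably carrying NF-kB-driven bla reporter. Compound exposure 5 hr, 37 C, 5% CO2.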
On the technique in general: qHTS replaces the single test concentration by a dilution series.

The nature of assay [2]: qHTS assay to identify small molecule agonists of the NFkB signaling pathway - cell viability counter screen (AID 1159515). Note: series mostly up to about 61 µM; nearly all actives have a fitted effect of over 55% in size. Put shortly: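 Plate 2,000 NFkB-bla ME-180 cells/well; incubate overnight. Add compounds, 5 hr at 37 C. Add FRET substrate, 1.5 hr RT. Add CellTiter-Glo, 30 min RT; read luminescence.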
Assay [3] is described as follows: qHTS assay to identify small molecule agonists of the endoplasmic reticulum stress response signaling pathway (AID 1159516; active = well fitted activation curve with a large enough effect in the signal ratio in the repeat runs, not every such curve was filed as active; the % refers to the signal ratio). Put shortly: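 Beta-lactamase expression from the ER stress response element in HeLa reporter cells is quantified with the LiveBLAzer B/G FRET substrate, read at 405 nm excitation after 2 hr at room temperature, following 5 hr compound treatment at 37 C.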

Assay [4] is described as follows: qHTS assay to identify small molecule agonists of the endoplasmic reticulum stress response signaling pathway - cell viability counter screen (AID 1159517). Note: series mostly up to about 61 µM; nearly all actives have a fitted effect of over 50% in size. The method, boiled down: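 Cytotoxicity of test compounds toward ESRE-bla HeLa cells was assessed after 5 hr exposure. The luminescent CellTiter-Glo signal was measured 30 min after reagent addition.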
The nature of assay [5]: qHTS assay to identify small molecule antagonists of the retinoid-related orphan receptor gamma (ROR-gamma) signaling pathway - cell viability counter screen (AID 1159520; active = well fitted curve in the direction sought with a large enough effect in the repeat runs; an effect the other way counts as inactive or inconclusive; note: nearly all actives have a fitted effect of over 50% in size). The method, boiled down: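 Tet-on ROR gamma CHO cells (1,000/well) were plated 4 hr, given compounds in DMSO for 2 hr at 37 C, then induced with 1 uM final doxycycline for 16 hr. Viability was read as ATP by CellTiter-Glo luminescence after 30 min.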

In assay [6] the target is Nuclear receptor ROR-gamma (Homo sapiens) (UniProt P51449). The experiment in a line: qHTS assay to identify small molecule antagonists of the retinoid-related orphan receptor gamma (ROR-gamma) signaling pathway (AID 1159521; active = well fitted curve in the direction sought with a large enough effect in the repeat runs; an effect the other way counts as inactive or inconclusive; note: nearly all actives have a fitted effect of over 50% in size; note: potency is the fitted concentration of half-maximal effect). Put shortly:
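Readout: ONE-Glo luciferase luminescence, 30 min at room temperature. System: Tet-on RORγ CHO, RORE-LUC. Sequence: compound 2 h, doxycycline 1 uM final, 16 h at 37 C.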

Assay [7] in a line: qHTS assay to identify small molecule agonists of the AP-1 signaling pathway - cell viability counter screen (AID 1159525). Note: nearly all actives have a fitted effect of over 55% in size. Put shortly:
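Each titration point was normalised to DMSO and tetra n-octyl ammonium bromide controls. The read was Cell Titer Glo luminescence after 30 min at RT, following 5 h compound exposure of ME-180 AP-1-bla cells at 37 °C.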

Assay [8] can be described thus: qHTS assay to identify small molecule agonists of the AP-1 signaling pathway (AID 1159526).
Assay [9] in a line: qHTS assay to identify small molecule agonists of the vitamin D receptor (VDR) signaling pathway - cell viability counter screen (AID 743224; active = well fitted curve in the direction sought with a large enough effect in the repeat runs; an effect the other way counts as inactive or inconclusive; note: series mostly up to about 63 µM; nearly all actives have a fitted effect of over 50% in size). Put shortly:
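In parallel with the bla FRET readout, cytotoxicity toward VDR-bla cells after 16 h compound exposure was assessed by CellTiter-Glo, with luminescence recorded after a 30 min room-temperature incubation.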

Assay [10] in a line: qHTS assay to identify small molecule antagonists of the vitamin D receptor (VDR) signaling pathway - cell viability counter screen (AID 743225; active = well fitted curve in the direction sought with a large enough effect in the repeat runs; an effect the other way counts as inactive or inconclusive; note: nearly all actives have a fitted effect of over 50% in size). Put shortly:
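Cytotoxicity toward the VDR-bla HEK 293T line was scored by ATP-based CellTiter-Glo luminescence, read in the wells already used for the beta-lactamase readout after 16 h compound treatment under 3 nM 1-alpha,25-dihydroxyvitamin D3 stimulation.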

We go through 25 compounds from PubChem BioAssay (Tox21).

Records with an inconclusive call do not appear. Values without a mark were called inactive. The source made the active and inactive calls. Unless noted, calls come from the whole dose curve.

`CCCN(C1CCN(C(=O)C2CCNCC2)CC1)[C@@H]1CCc2ccc(OC)cc2C1`: the call in assay [1], in assay [2], in assay [3], in assay [4] and in assay [7] was inactive. Besides, the Potency result in [5], in [6] and in assay [8] was “inactive” each time.
On to `CC(=O)c1cccnc1`, for which the outcome in [9], in [10], in [1], in [2], in assay [3] and in [4] was inactive. The compound was classed as inactive in assay [7]. Besides, the Potency result in [5], in assay [6] and in assay [8] was “inactive” each time.
For `OCC(O)c1ccccc1` (centres undefined), the call in assay [9], in assay [1], in assay [2], in [3], in assay [4] and in [7] was inactive. Moreover, the Potency result in assay [5], in assay [6] and in assay [8] was “inactive” throughout.
Turning to `O=C(O)c1ccncc1`, the result in assay [9], in assay [10], in assay [1], in assay [2], in assay [3] and in assay [4] was inactive. For the same compound, the compound was classed as inactive in assay [7]. The Potency entry in assay [5], in assay [6] and in assay [8] was “inactive” throughout.
Turning to `CCCOC(C)=O`, the result in [9], in assay [10], in assay [1], in assay [2], in assay [3] and in assay [4] was inactive. Further, the outcome in assay [7] was inactive. In addition, the Potency entry in [5], in assay [6] and in assay [8] was “inactive” in each case.
Consider `COC(=O)C(C)(C)C`, for which the call in [9], in assay [10], in assay [1], in [2], in [3] and in assay [4] was inactive. Further, the compound was classed as inactive in assay [7]. Also, the Potency result in [5], in [6] and in assay [8] was “inactive” in each case.
`CCC(C)C1N=C(C)C(C)S1` (centres undefined): the call in assay [9], in assay [10], in assay [1], in [2], in assay [3] and in [4] was inactive. Moreover, the call in [7] was inactive. Besides, the Potency entry in [5], in assay [6] and in [8] was “inactive” each time.
As to `O=C(Nc1ccc2c(c1)Cc1ccccc1-2)C(F)(F)F`, the compound was called inactive in [9], in assay [10], in [1], in [2], in [3] and in assay [4]. Besides, the outcome in assay [7] was inactive. The Potency result in assay [5], in assay [6] and in [8] was “inactive” each time.
On to `CCOC(C)OCC`, for which the compound was classed as inactive in assay [9], in assay [10], in [1], in assay [2], in assay [3] and in assay [4]. In addition, in assay [7], the compound was called inactive. For the same compound, the Potency entry in [5], in [6] and in assay [8] was “inactive” in each case.
As to `Cc1cc(N)n(-c2ccccc2)n1`, the outcome in assay [9], in [10], in assay [1], in assay [2], in assay [3] and in assay [4] was inactive. Further, the outcome in assay [7] was inactive. Moreover, the Potency result in assay [5], in assay [6] and in [8] was “inactive” in each case.
As to `CC(C)C/C=C(\C=O)c1ccccc1`, the outcome in assay [1], in assay [2], in [3], in assay [4] and in assay [7] was inactive. Further, the Potency result in assay [5], in assay [6] and in [8] was “inactive” in each case.
As for `CCCCCCCCNC`, the compound was called inactive in assay [9], in assay [1], in assay [2], in assay [3], in assay [4] and in assay [7]. Further, the Potency entry in [5], in assay [6] and in assay [8] was “inactive” in each case.
Consider `C=CC(=O)NC(C)(C)C`, for which the call in assay [9], in [10], in assay [1], in [2], in assay [3] and in assay [4] was inactive. Moreover, the outcome in assay [7] was inactive. In addition, the Potency entry in [5], in assay [6] and in assay [8] was “inactive” in each case.
Regarding `O=[N+]([O-])c1cccc(I)c1`, the call in assay [9], in assay [10], in [1], in assay [2], in [3] and in [4] was inactive. The compound was called inactive in assay [7]. In addition, the Potency entry in assay [5], in assay [6] and in assay [8] was “inactive” in each case.
Turning to `Cc1c(Nc2ncccc2C(=O)O)cccc1C(F)(F)F`, the call in [9], in assay [10], in [1], in assay [2], in assay [3] and in assay [4] was inactive. In addition, in [7], the result was inactive. Besides, the Potency entry in assay [5], in assay [6] and in assay [8] was “inactive” throughout.
Take `CCCCOC(=O)C(C)Oc1ccc(Oc2ccc(C(F)(F)F)cn2)cc1` (centres undefined): the compound was classed as inactive in assay [9], in [10], in assay [1], in assay [2], in assay [3] and in assay [4]. In addition, the call in [7] was inactive. Further, the Potency result in [5], in assay [6] and in assay [8] was “inactive” in each case.
`O=C(O)c1cccc(C(=O)O)c1C(=O)O`: the compound was classed as inactive in [9], in assay [10], in assay [1], in assay [2], in assay [3] and in assay [4]. The compound was called inactive in [7]. Also, the Potency result in assay [5], in assay [6] and in assay [8] was “inactive” in each case.
Regarding `C=CCCC`, the compound was called inactive in [9], in assay [10], in assay [1], in assay [2], in assay [3] and in assay [4]. Also, the result in [7] was inactive. The Potency result in [5], in [6] and in assay [8] was “inactive” throughout.
On to `CO[C@@H]1COCC[C@@H]1N[C@@H]1CC[C@@](C(=O)N2CCc3ncc(C(F)(F)F)cc3C2)(C(C)C)C1`, for which the compound was called inactive in assay [9], in assay [10], in [1], in [2], in assay [3] and in assay [4]. Moreover, the call in assay [7] was inactive. Besides, the Potency entry in assay [5], in assay [6] and in assay [8] was “inactive” each time.
Regarding `CC1=C(C)C(=O)C(CCCCC#CCCCC#CCO)=C(C)C1=O`, the call in assay [9], in [10], in assay [1], in assay [2], in [3] and in [4] was inactive. Also, the result in [7] was inactive. In addition, the Potency entry in assay [5] and in assay [8] was “inactive” each time. For the same compound, the Potency in assay [6] is 29.8 µM (active).
As to `O=C1OC(=O)C2CC=CCC12` (centres undefined), the result in assay [9], in assay [10], in assay [1], in assay [2], in assay [3] and in assay [4] was inactive. Besides, in assay [7], the compound was classed as inactive. Besides, the Potency result in assay [5], in assay [6] and in assay [8] was “inactive” each time.
In the case of `CCc1ccc(C(=O)C(C)CN2CCCCC2)cc1` (centres undefined), the compound was classed as inactive in assay [9], in assay [10], in [1], in [2], in assay [3] and in [4]. Further, in assay [7], the result was inactive. Also, the Potency entry in assay [5], in assay [6] and in [8] was “inactive” in each case.
As to `Nc1ccccc1Nc1ccccc1`, the compound was classed as inactive in assay [9], in assay [10], in assay [1], in assay [2], in [3] and in [4]. In addition, in assay [7], the outcome was inactive. Further, the Potency result in [5], in [6] and in assay [8] was “inactive” throughout.
With `C=CC(O)CCCCC` (centres undefined), the compound was classed as inactive in [9], in [10], in [1], in assay [2], in [3] and in assay [4]. In [7], the call was inactive. In addition, the Potency result in [5], in assay [6] and in assay [8] was “inactive” each time.
Take `O=C(N[C@@H](Cc1ccccc1)[C@@H](O)C(=O)N1C[C@@H](O)[C@@H](O)C1)c1cc2cc(Cl)ccc2[nH]1`: the compound was called inactive in assay [9], in assay [10], in [1], in assay [2], in assay [3] and in assay [4]. In addition, the result in assay [7] was inactive. In addition, the Potency entry in [5], in [6] and in assay [8] was “inactive” in each case.
